# Source: the supplement of paper PMC6522484
# ± gives the standard deviation of the averaged measurements.
# Experiments:
# DLD1 [1] = test: cell viability (CellTiter-Glo) relative to plate median (fraction of plate median); higher = more viable cells; details: 5 µM; treatment time 24 h; reporter: 7TFP
# Method in brief: (§1)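 Cells were seeded in 384-well plates; these were colorectal cancer lines stably transduced with lentiviral 7TFP or TCF4/Wnt firefly luciferase reporters. After 24 h, library compounds went in at a final 5 µM, and exposure lasted 24 h. Parallel plates were then read for firefly luciferase or CellTiterGlo luminescence, each well normalised to its plate median, with two independent replicates averaged.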
# HCT116 [2] = test: as above; details: 5 µM; treatment time 24 h; reporter: TCF4/Wnt
# Method in brief: as §1
# SW480 [3] = test: as above; details: 5 µM; treatment time 24 h; reporter: 7TFP
# Method in brief: as §1
# DLD1 [4] = test: TCF/Wnt firefly luciferase reporter signal relative to plate median (fraction of plate median); higher = higher Wnt reporter signal; details: 5 µM; treatment time 24 h; reporter: 7TFP
# Method in brief: as §1
# SW480 [5] = test: as above; details: 5 µM; treatment time 24 h; reporter: 7TFP
# Method in brief: as §1
# DLD1 [6] = test: cell viability (CellTiter-Glo) relative to plate median (fraction of plate median); higher = more viable cells; details: 10 µM, treatment time 24 h
# Method in brief: (§2)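 Values are the mean of two independent replicates of luminescence normalised to the plate median with webcellHTS2, using the additive method without log transformation. They come from colorectal cancer cell lines stably transduced with lentiviral TCF/Wnt firefly luciferase reporters (7TFP or TCF4/Wnt), seeded in 384-well plates. After 24 h the cells got kinase inhibitor library compounds at a final 10 µM for 24 h, and parallel plates were read for firefly luciferase or CellTiterGlo on a Tecan F500.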
# HCT116 [7] = test: as above; details: 10 µM; treatment time 24 h; reporter: TCF4/Wnt
# Method in brief: as §2
# SW480 [8] = test: as above; details: 10 µM; treatment time 24 h; reporter: 7TFP
# Method in brief: as §2
# DLD1 [9] = test: TCF/Wnt firefly luciferase reporter signal relative to plate median (fraction of plate median); higher = higher Wnt reporter signal; details: 10 µM, treatment time 24 h
# Method in brief: as §2
# HCT116 [10] = test: as above; details: 10 µM; treatment time 24 h; reporter: TCF4/Wnt
# Method in brief: as §2
# SW480 [11] = test: as above; details: 10 µM; treatment time 24 h; reporter: 7TFP
# Method in brief: as §2
smiles,measurement,setting,value
CC1=C(/C=C/C(C)=C/C=C/C(C)=C\C(=O)O)C(C)(C)CCC1,cell viability,DLD1 [1],1.02 ± 0.05
same,cell viability,HCT116 [2],0.949 ± 0.1
same,cell viability,SW480 [3],0.967 ± 0.012
same,TCF/Wnt firefly luciferase reporter signal,DLD1 [4],0.827 ± 0.097
same,TCF/Wnt firefly luciferase reporter signal,SW480 [5],0.872 ± 0.044
COc1ncc(-c2ccc3nccc(-c4ccnnc4)c3c2)cc1NS(=O)(=O)c1ccc(F)cc1F,cell viability,DLD1 [6]; reporter: 7TFP,0.84 ± 0.018
same,cell viability,DLD1 [6]; reporter: TCF4/Wnt,0.944 ± 0.073
same,cell viability,HCT116 [7],0.295 ± 0.026
same,cell viability,SW480 [8],1.09 ± 0.042
same,TCF/Wnt firefly luciferase reporter signal,DLD1 [9]; reporter: 7TFP,0.255 ± 0.054
same,TCF/Wnt firefly luciferase reporter signal,DLD1 [9]; reporter: TCF4/Wnt,0.238 ± 0.067
same,TCF/Wnt firefly luciferase reporter signal,HCT116 [10],0.132 ± 0.021
same,TCF/Wnt firefly luciferase reporter signal,SW480 [11],0.558 ± 0.0092
COc1cc2c(cc1-c1coc3c4c(c(OC)cc3c1=O)OC(C)(C)C=C4)OCO2,cell viability,DLD1 [1],0.998 ± 0.017
same,cell viability,HCT116 [2],1.06 ± 0.014
same,cell viability,SW480 [3],0.986 ± 0.018
same,TCF/Wnt firefly luciferase reporter signal,DLD1 [4],0.892 ± 0.014
same,TCF/Wnt firefly luciferase reporter signal,SW480 [5],0.938 ± 0.0099
O=C(O[C@@H]1Cc2c(O)cc(O)cc2O[C@@H]1c1cc(O)c(=O)c2c(O)c(O)cc([C@H]3Oc4cc(O)cc(O)c4C[C@H]3OC(=O)c3cc(O)c(O)c(O)c3)c2c1)c1cc(O)c(O)c(O)c1,cell viability,DLD1 [1],0.996 ± 0.035
same,cell viability,HCT116 [2],0.9235 ± 0.0064
same,cell viability,SW480 [3],1.045 ± 0.0071
same,TCF/Wnt firefly luciferase reporter signal,DLD1 [4],0.903 ± 0.041
same,TCF/Wnt firefly luciferase reporter signal,SW480 [5],1.04
Cc1ccc(F)c(NC(=O)Nc2ccc(-c3cccc4[nH]nc(N)c34)cc2)c1 [Linifanib (ABT-869)],cell viability,DLD1 [6]; reporter: 7TFP,0.833 ± 0.063
same,cell viability,DLD1 [6]; reporter: TCF4/Wnt,0.948 ± 0.1
same,cell viability,HCT116 [7],0.764 ± 0.03
same,cell viability,SW480 [8],0.883 ± 0.042
same,TCF/Wnt firefly luciferase reporter signal,DLD1 [9]; reporter: 7TFP,1.05 ± 0.086
same,TCF/Wnt firefly luciferase reporter signal,DLD1 [9]; reporter: TCF4/Wnt,1.33 ± 0.31
same,TCF/Wnt firefly luciferase reporter signal,HCT116 [10],0.906 ± 0.15
same,TCF/Wnt firefly luciferase reporter signal,SW480 [11],0.872 ± 0.42
COC(=O)C1=CO[C@@H](O[C@@H]2O[C@H](CO)[C@@H](O)[C@H](O)[C@H]2O)[C@@H]2[C@@H](C)CC(=O)[C@]12O,cell viability,DLD1 [1],0.871 ± 0.067
same,cell viability,HCT116 [2],0.88 ± 0.17
same,cell viability,SW480 [3],0.988 ± 0.06
same,TCF/Wnt firefly luciferase reporter signal,DLD1 [4],1.04 ± 0.19
same,TCF/Wnt firefly luciferase reporter signal,SW480 [5],1.08 ± 0.035
CC(=O)[C@H]1CC[C@H]2[C@@H]3C[C@H](C)C4=CC(=O)CC[C@]4(C)[C@H]3[C@@H](O)C[C@]12C,cell viability,DLD1 [1],0.979 ± 0.12
same,cell viability,HCT116 [2],0.981 ± 0.042
same,cell viability,SW480 [3],0.958 ± 0.029
same,TCF/Wnt firefly luciferase reporter signal,DLD1 [4],1.01 ± 0.069
same,TCF/Wnt firefly luciferase reporter signal,SW480 [5],1 ± 0.022
COc1ccc([C@@H](C)C(=O)c2ccc(O)cc2O)cc1,cell viability,DLD1 [1],1.04 ± 0.098
same,cell viability,HCT116 [2],1.09 ± 0.071
same,cell viability,SW480 [3],1.025 ± 0.0071
same,TCF/Wnt firefly luciferase reporter signal,DLD1 [4],1.02 ± 0.071
same,TCF/Wnt firefly luciferase reporter signal,SW480 [5],1.07 ± 0.1
O=C(O)[C@]1(Cc2cccc(Nc3nccs3)n2)CC[C@@H](Oc2cccc(Cl)c2F)CC1,cell viability,DLD1 [6]; reporter: 7TFP,1.08 ± 0.092
same,cell viability,DLD1 [6]; reporter: TCF4/Wnt,1.02 ± 0.014
same,cell viability,HCT116 [7],0.959 ± 0.057
same,cell viability,SW480 [8],1.14 ± 0.014
same,TCF/Wnt firefly luciferase reporter signal,DLD1 [9]; reporter: 7TFP,0.824 ± 0.061
same,TCF/Wnt firefly luciferase reporter signal,DLD1 [9]; reporter: TCF4/Wnt,0.857 ± 0.2
same,TCF/Wnt firefly luciferase reporter signal,HCT116 [10],0.568 ± 0.44
same,TCF/Wnt firefly luciferase reporter signal,SW480 [11],0.742 ± 0.0071
C[C@@H]1CC[C@@]2(OC1)O[C@H]1C[C@H]3[C@@H]4CC[C@H]5C[C@@H](O)CC[C@]5(C)[C@H]4CC[C@]3(C)[C@H]1[C@@H]2C,cell viability,DLD1 [1],0.953 ± 0.0057
same,cell viability,HCT116 [2],0.875 ± 0.037
same,cell viability,SW480 [3],1.01
same,TCF/Wnt firefly luciferase reporter signal,DLD1 [4],1.06 ± 0.028
same,TCF/Wnt firefly luciferase reporter signal,SW480 [5],0.931 ± 0.037
CC(C)c1c(O)ccc2c1CCC1[C@@](C)(C=O)CCC[C@]21C (some centres not stated),cell viability,DLD1 [1],1.03 ± 0.021
same,cell viability,HCT116 [2],1.01 ± 0.031
same,cell viability,SW480 [3],0.965 ± 0.04
same,TCF/Wnt firefly luciferase reporter signal,DLD1 [4],1.03 ± 0.014
same,TCF/Wnt firefly luciferase reporter signal,SW480 [5],1.08 ± 0.028
O=c1c(O)c(-c2ccc(O)c(O)c2)oc2cc(O)ccc12,cell viability,DLD1 [1],0.989 ± 0.073
same,cell viability,HCT116 [2],0.948 ± 0.028
same,cell viability,SW480 [3],0.969 ± 0.019
same,TCF/Wnt firefly luciferase reporter signal,DLD1 [4],1.01 ± 0.097
same,TCF/Wnt firefly luciferase reporter signal,SW480 [5],0.923 ± 0.11
COc1cc([C@@H]2c3cc4c(cc3[C@@H](O[C@@H]3O[C@@H]5CO[C@@H](C)O[C@H]5[C@H](O)[C@H]3O)[C@H]3COC(=O)[C@H]23)OCO4)cc(OC)c1O,cell viability,DLD1 [1],1.03 ± 0.028
same,cell viability,HCT116 [2],0.895 ± 0.12
same,cell viability,SW480 [3],1.03 ± 0.042
same,TCF/Wnt firefly luciferase reporter signal,DLD1 [4],0.815 ± 0.14
same,TCF/Wnt firefly luciferase reporter signal,SW480 [5],0.879 ± 0.12
COc1ccc(S(=O)(=O)N(C(C)=O)c2ccccc2/C=C/c2cc[n+]([O-])cc2)cc1,cell viability,DLD1 [6]; reporter: 7TFP,0.982 ± 0.14
same,cell viability,DLD1 [6]; reporter: TCF4/Wnt,1.17 ± 0.14
same,cell viability,HCT116 [7],0.619 ± 0.28
same,cell viability,SW480 [8],1.14 ± 0.085
same,TCF/Wnt firefly luciferase reporter signal,DLD1 [9]; reporter: 7TFP,0.725 ± 0.03
same,TCF/Wnt firefly luciferase reporter signal,DLD1 [9]; reporter: TCF4/Wnt,1 ± 0.14
same,TCF/Wnt firefly luciferase reporter signal,HCT116 [10],0.278 ± 0.0071
same,TCF/Wnt firefly luciferase reporter signal,SW480 [11],0.7 ± 0.083
Cc1cc(O)c(C=O)c2c1C(=O)Oc1c(COC(=O)/C=C/C(=O)O)c(O)c(C(=O)O)c(C)c1O2,cell viability,DLD1 [1],0.992 ± 0.026
same,cell viability,HCT116 [2],1.05 ± 0.021
same,cell viability,SW480 [3],0.966 ± 0.011
same,TCF/Wnt firefly luciferase reporter signal,DLD1 [4],0.933 ± 0.12
same,TCF/Wnt firefly luciferase reporter signal,SW480 [5],0.939 ± 0.12
CN1C2CCC1CC(OC(=O)C(O)c1ccccc1)C2 (configuration not stated),TCF/Wnt firefly luciferase reporter signal,DLD1 [4],1.05 ± 0.042
same,TCF/Wnt firefly luciferase reporter signal,SW480 [5],1.12 ± 0.021
CC1=CC(=O)c2ccccc2C1=O,cell viability,DLD1 [1],1.04 ± 0.05
same,cell viability,HCT116 [2],0.955 ± 0.064
same,cell viability,SW480 [3],1.025 ± 0.0071
same,TCF/Wnt firefly luciferase reporter signal,DLD1 [4],1.02 ± 0.044
same,TCF/Wnt firefly luciferase reporter signal,SW480 [5],0.914 ± 0.013
COc1ccc(-c2coc3cc(O)ccc3c2=O)cc1,cell viability,DLD1 [1],1.01 ± 0.071
same,cell viability,HCT116 [2],1.01 ± 0.15
same,cell viability,SW480 [3],0.9355 ± 0.00071
same,TCF/Wnt firefly luciferase reporter signal,DLD1 [4],0.998 ± 0.046
same,TCF/Wnt firefly luciferase reporter signal,SW480 [5],0.972 ± 0.069
O=C(NCc1ccccc1)c1csc(Nc2ccncn2)n1 [Thiazovivin],cell viability,DLD1 [6]; reporter: 7TFP,1.14 ± 0.085
same,cell viability,DLD1 [6]; reporter: TCF4/Wnt,1.13 ± 0.071
same,cell viability,HCT116 [7],1.16 ± 0.021
same,cell viability,SW480 [8],1.145 ± 0.0071
same,TCF/Wnt firefly luciferase reporter signal,DLD1 [9]; reporter: 7TFP,1.13
same,TCF/Wnt firefly luciferase reporter signal,DLD1 [9]; reporter: TCF4/Wnt,0.78 ± 0.18
same,TCF/Wnt firefly luciferase reporter signal,HCT116 [10],1.78 ± 0.028
same,TCF/Wnt firefly luciferase reporter signal,SW480 [11],1.205 ± 0.0071
